Test results as given in PubChem BioAssay.
Unmarked numbers belong to inactive results. Active and inactive are the calls of the source. Rule as the data show it, unless noted: active = inhibition above about 30%; inactive = the rest.

Columns and labels:
[1] = target: Nuclear receptor coactivator 3 (Homo sapiens) (UniProt Q9Y6Q9); assay: NCOA3 GAL4-fusion reporter inhibition – cell-based, luminescence, quadruplicate, confirmation (AID 588792;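 active = mean inhibition over 43.08%, the solvent-only control mean plus 3 SD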;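 also: 0% = DMSO treated cells and 100% = gossypol at 36 µM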); conditions: HEK293 GAL4-SRC3 luciferase reporter, at 3.6 µM, stronger effect = higher value
Chain of Nuclear receptor coactivator 3 (Homo sapiens) (Q9Y6Q9 whole entry, looked up, the tested form may be a part): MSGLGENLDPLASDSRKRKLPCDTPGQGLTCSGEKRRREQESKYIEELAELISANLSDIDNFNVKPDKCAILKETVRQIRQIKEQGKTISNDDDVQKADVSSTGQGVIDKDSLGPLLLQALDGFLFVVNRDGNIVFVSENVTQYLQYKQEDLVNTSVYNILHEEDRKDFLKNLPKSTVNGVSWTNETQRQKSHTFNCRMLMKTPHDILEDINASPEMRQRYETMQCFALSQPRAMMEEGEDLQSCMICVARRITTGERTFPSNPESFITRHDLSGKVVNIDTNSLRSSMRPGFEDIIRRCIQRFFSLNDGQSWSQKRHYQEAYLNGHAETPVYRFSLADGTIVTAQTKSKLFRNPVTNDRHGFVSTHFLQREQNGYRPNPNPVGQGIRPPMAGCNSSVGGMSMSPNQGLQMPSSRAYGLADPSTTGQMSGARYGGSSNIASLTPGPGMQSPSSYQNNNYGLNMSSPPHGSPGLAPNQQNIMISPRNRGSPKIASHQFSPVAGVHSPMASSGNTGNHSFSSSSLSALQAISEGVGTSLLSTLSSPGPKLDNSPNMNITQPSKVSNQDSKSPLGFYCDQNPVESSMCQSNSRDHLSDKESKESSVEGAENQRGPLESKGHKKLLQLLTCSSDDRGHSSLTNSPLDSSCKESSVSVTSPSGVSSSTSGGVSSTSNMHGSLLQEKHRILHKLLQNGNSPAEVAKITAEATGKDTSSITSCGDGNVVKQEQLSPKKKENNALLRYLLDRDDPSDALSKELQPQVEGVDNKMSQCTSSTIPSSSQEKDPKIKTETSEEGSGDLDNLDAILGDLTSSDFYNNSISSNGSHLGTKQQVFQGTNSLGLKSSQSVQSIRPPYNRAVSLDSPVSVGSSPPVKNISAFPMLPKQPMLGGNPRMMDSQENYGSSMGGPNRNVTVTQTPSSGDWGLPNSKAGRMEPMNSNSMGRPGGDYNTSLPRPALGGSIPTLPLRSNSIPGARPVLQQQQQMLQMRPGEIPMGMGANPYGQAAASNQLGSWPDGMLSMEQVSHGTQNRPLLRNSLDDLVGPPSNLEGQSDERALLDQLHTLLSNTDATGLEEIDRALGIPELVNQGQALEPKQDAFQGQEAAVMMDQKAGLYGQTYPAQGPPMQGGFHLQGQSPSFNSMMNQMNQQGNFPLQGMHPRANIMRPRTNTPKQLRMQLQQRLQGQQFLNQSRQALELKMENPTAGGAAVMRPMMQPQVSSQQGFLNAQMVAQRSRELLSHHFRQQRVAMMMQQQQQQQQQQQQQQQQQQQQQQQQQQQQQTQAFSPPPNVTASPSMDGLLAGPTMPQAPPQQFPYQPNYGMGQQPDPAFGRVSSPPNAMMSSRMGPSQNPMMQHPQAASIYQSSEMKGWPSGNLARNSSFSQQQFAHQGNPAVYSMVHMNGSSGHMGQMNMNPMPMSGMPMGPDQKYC

[2] = system: transactivating tegument protein VP16 (Human herpesvirus 1), Gal4-VP16 luciferase reporter; assay: repression of VP16-driven luciferase reporter – cell-based, luminescence, high throughput, counter-screen for SRC3 inhibitor project (AID 588794); conditions: mammalian cells, at 3.6 µM, stronger effect = higher value
[3] = target: Nuclear receptor coactivator 1 (Homo sapiens) (UniProt Q15788); assay: NCOA1 GAL4-fusion reporter inhibition – cell-based, luminescence, quadruplicate, confirmation (AID 588820;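 active = mean inhibition above 46.68%, the untreated control wells mean plus 3 SD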;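 also: 0% = DMSO wells and 100% = gossypol 36 µM treated wells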); conditions: HEK293 GAL4-SRC1 luciferase reporter, at 3.6 µM, stronger effect = higher value
Chain of Nuclear receptor coactivator 1 (Homo sapiens) (Q15788 whole entry, looked up, the tested form may be a part): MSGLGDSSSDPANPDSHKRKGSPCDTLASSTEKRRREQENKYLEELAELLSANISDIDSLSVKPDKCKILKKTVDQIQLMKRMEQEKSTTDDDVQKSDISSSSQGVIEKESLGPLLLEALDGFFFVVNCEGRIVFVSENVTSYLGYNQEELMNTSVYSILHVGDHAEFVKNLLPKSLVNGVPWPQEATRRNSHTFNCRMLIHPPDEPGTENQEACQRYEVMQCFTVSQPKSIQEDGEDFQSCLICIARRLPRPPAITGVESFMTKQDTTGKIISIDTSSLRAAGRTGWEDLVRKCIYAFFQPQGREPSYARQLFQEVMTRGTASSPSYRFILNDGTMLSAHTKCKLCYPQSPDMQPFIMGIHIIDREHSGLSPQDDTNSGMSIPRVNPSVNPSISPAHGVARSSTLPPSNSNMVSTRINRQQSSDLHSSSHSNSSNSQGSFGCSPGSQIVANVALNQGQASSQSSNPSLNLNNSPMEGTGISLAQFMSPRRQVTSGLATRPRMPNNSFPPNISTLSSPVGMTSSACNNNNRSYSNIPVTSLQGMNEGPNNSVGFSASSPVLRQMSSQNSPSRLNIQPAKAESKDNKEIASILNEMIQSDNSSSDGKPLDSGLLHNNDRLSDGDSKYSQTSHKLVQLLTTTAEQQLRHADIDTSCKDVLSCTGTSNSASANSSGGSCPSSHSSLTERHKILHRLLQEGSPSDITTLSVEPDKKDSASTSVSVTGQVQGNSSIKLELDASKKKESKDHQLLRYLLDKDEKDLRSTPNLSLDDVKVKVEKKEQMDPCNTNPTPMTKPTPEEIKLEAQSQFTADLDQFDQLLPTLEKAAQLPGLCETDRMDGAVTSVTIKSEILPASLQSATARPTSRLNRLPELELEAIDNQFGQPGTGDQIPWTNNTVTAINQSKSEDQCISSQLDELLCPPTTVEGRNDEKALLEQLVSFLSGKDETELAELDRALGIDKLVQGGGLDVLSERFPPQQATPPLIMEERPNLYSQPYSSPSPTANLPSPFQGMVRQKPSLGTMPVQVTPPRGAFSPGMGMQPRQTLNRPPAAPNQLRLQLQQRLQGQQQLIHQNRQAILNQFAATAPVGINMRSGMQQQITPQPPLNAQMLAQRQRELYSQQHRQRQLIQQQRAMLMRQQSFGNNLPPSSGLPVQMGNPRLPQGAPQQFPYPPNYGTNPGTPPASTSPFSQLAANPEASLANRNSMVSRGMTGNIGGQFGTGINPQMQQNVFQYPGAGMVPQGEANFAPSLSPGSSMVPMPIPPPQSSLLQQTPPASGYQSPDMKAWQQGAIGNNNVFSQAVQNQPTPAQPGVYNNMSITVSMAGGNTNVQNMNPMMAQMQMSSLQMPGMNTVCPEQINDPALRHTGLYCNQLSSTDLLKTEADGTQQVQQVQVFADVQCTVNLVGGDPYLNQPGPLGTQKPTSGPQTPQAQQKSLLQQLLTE

[4] = repression of VP16-driven luciferase reporter – cell-based, luminescence, high throughput, counter-screen for SRC1 inhibitor project (AID 588824; in the data active = inhibition above about 25%); conditions: cell-based VP16 transactivation luciferase luminescence; at 3.6 µM; stronger effect = higher value

| Compound | inhibition [1] | inhibition [2] | inhibition [3] | inhibition [4] |
| --- | --- | --- | --- | --- |
| Cc1cc(CNC(=O)c2cccc([N+](=O)[O-])c2C)c2ccccc2n1 | 13.9% | 41.2% (active) | 16% | 35.8% (active) |
| NC(=O)c1sc2nc3c(c(-c4ccco4)c2c1N)CCC3 | 53.9% (active) | 8.75% | 52.9% (active) | 33.1% (active) |
| COc1ccc(C(C(=O)NC2CCCCC2)N(C(=O)CCl)c2ccc(C)cc2)cc1 (stereo unspecified) | 71.8% (active) | 52.9% (active) | 35.7% | 49.2% (active) |
| O=C(N/N=C/c1cc(Cl)cc(Cl)c1O)c1ccncc1 | 26.5% | 40.9% (active) | 30.7% | 33.7% (active) |
| CCOc1cc(/C=C2\CN(C)C/C(=C\c3ccc(O)c(OCC)c3)C2=O)ccc1O | 56.2% (active) | 60.4% (active) | -18.5% | 75.6% (active) |
| CC(C)(C)c1nnc(N/N=C/c2cc(Br)ccc2O)n(N)c1=O | 79% (active) | 69.2% (active) | 72% (active) | 63% (active) |
| CC(C)Cn1c(N)c(C(=O)CSc2ccc3c(c2)OCCO3)c(=O)n(C)c1=O | 35.5% | 56.9% (active) | 46% | 51.9% (active) |
| CCOC(=O)C(=Cc1ccccc1)C(=O)c1ccccc1 | 21.3% | 33.6% (active) | 10.6% | 28.7% (active) |
| CC(=O)N1c2ccc(S(=O)(=O)NCC3CCC(C(=O)Nc4cccc(C)n4)CC3)cc2CC1C (stereo unspecified) | -3.79% | 27.4% | -11.2% | 21.6% |
| O=C(NCc1cccs1)c1nc2c(nnn2Cc2ccccc2Cl)c(=O)[nH]1 | 84.2% (active) | 79.5% (active) | 58.5% (active) | 74.7% (active) |
| Nc1ccn([C@@H]2O[C@H](CO)[C@@H](O)C2O)c(=O)n1 (stereo partly specified) | 33.8% | 30.9% (active) | 32.5% | 19.4% |
| Cc1oc2c(Cl)c(Cl)c(O)c(CN(C)C)c2c1C(=O)c1ccc(Cl)cc1 | 44.1% (active) | 26.1% | 44.2% | 33.1% (active) |
| CCCCOC(=O)c1[nH]c2c(c1C)C(=O)CC(c1cc(OC)c(OC)c(OC)c1)C2 (stereo unspecified) | 8.2% | 28% | -1.5% | 32.1% (active) |
| Cc1nc(N)nc(N)c1-c1ccc(Cl)c(Cl)c1 | 58.5% (active) | 24.5% | 54.2% (active) | 33.6% (active) |
| COc1cc(/C=C/C(=O)Nc2ccc(OC)c(S(=O)(=O)N3CCOCC3)c2)ccc1OCC#N | 12.1% | 32.6% (active) | 19.1% | 40.3% (active) |
| COc1cccc2nc3c(C(=O)NCCN(C)C)cccc3cc12 | 35.9% | 39.9% (active) | 46.5% | 32.7% (active) |
| CC1CCN(Cc2c(C(=O)N/N=C/c3cc(Br)ccc3O)nnn2-c2nonc2N)CC1 | 75.4% (active) | 83.5% (active) | 84.8% (active) | 81.9% (active) |
| O=C(Nc1ccc([N+](=O)[O-])cc1)Nc1ccc(OC(F)F)c(Cl)c1 | 22.9% | 32.5% (active) | 10.3% | 39.7% (active) |
| CCCCN(CCCC)c1ncnc2nc[nH]c12 | 43.2% (active) | 30.1% (active) | 36.2% | 25.2% |
| COc1cc(C(=O)OCC(=O)Nc2sccc2C(N)=O)cc(OC)c1OC | 42.7% | 10.3% | -42.7% | 5.18% |
| NC(=S)NN=Cc1nccc2c(N)cccc12 | 72.3% (active) | 17.2% | 47.8% (active) | 8.49% |
| CNC(=O)c1ccc(NC(=O)C2CCN(c3ncnc4sc(C)c(C)c34)CC2)cc1 | 51.6% (active) | 35.5% (active) | 48.7% (active) | 30% (active) |
| O=C(CNS(=O)(=O)Cc1ccccc1)NNc1ccccc1 | 3.12% | 12.1% | 12.8% | 16.3% |
| COc1ccc(-c2coc3c(C(=O)Nc4cc(OC)c(OC)c(OC)c4)cccc23)c(C)c1 | 19.8% | 29.8% (active) | 0.16% | 31.8% (active) |
| Nc1nccc(-c2ccc(-n3cnc4ccccc43)cc2)n1 | 56.7% (active) | 27.4% | 57.7% (active) | 26.3% (active) |
| O=C(N/N=C/c1c(O)ccc2ccccc12)c1cccc(C(F)(F)F)c1 | 82.3% (active) | 78.6% (active) | 60.8% (active) | 77.4% (active) |
| COc1ccc(-n2c(C)c(C(C)=O)c3cc(OC(C)=O)ccc32)cc1 | 77.5% (active) | 55% (active) | 65.2% (active) | 60.4% (active) |

| Compound | inhibition [1] | inhibition [2] | inhibition [3] | inhibition [4] |
| --- | --- | --- | --- | --- |
| Cc1c2ccncc2cc2c1[nH]c1ccccc12 | 48.7% (active) | 33.5% (active) | 48.4% (active) | 19.9% |
| CCN(CC)CCNC(=O)c1ccc2c(c1NCCO)C(=O)c1ccccc1C2=O | -15.3% | -1.86% | -19.2% | -8.97% |
| Clc1ccc(-c2csc3ncnc(NCCN4CCOCC4)c23)cc1 | 32.2% | 25.3% | 46.6% | 31.8% (active) |
| Oc1ccc(-c2n[nH]c(=S)n2-c2ccc3c(c2)OCCO3)c(O)c1 | 50% (active) | 34% (active) | 20.9% | 43.7% (active) |
| C/C(=N\Nc1ccc2nncn2n1)c1ccccn1 | 70.3% (active) | 65.5% (active) | 62% (active) | 56.6% (active) |
| COc1cc(/C=C2\SC(N)=NC2=O)cc(OC)c1 | 20.4% | 27.3% | 34.7% | 18.9% |
| COc1ccc(Nc2nc(N3CCCC3)nc3ccccc23)c(OC)c1 | 16.8% | 37.1% (active) | 5.96% | 33.2% (active) |
| CC[n+]1ccccc1/C=C/c1ccc(N(C)C)cc1 | 15.6% | 47.5% (active) | 15.4% | 40.1% (active) |
| CSc1ncnc2c1ncn2CC(=O)C1CCC2C3CCC4=CC(=O)CCC4(C)C3CCC12C (stereo unspecified) | 19.5% | 12.2% | -0.31% | 12.1% |
| COc1ccc(Cc2nnc(SCc3ccc([N+](=O)[O-])cc3)o2)cc1 | 26.2% | 15.8% | 19.3% | 17.4% |
| Cc1cccc(CNc2ncnc3ccc(-c4ccoc4)cc23)c1 | 47% (active) | 40.7% (active) | 45.1% | 46% (active) |
| CCOC(=O)c1c(C)n(C)c2ccc(OC)c(NC(=O)c3cccs3)c12 | 22.9% | 35.7% (active) | 41.6% | 44.5% (active) |
| CCC(=O)Nc1cc2nn(-c3ccc(C)cc3)nc2cc1C | -6% | -33.2% | -102% | -68% |
| CC(C)n1c(-c2cccnc2)nc2cnccc21 | 29.8% | 26.9% | 38.1% | 18.9% |
| CC(C)(C)NC(=O)C(c1ccncc1)N(Cc1cccs1)C(=O)Cn1nnc(-c2ccc(F)cc2)n1 (stereo unspecified) | 59.4% (active) | 35% (active) | 43% | 29.1% (active) |
| CCN(CC)CCNc1ccc(C)c2sc3ccc(O)cc3c(=O)c12 | 41.5% | 34.1% (active) | 50% (active) | 31.8% (active) |
| O=C(N/N=C/c1cc(Br)ccc1O)c1ccncc1 | 23.8% | 34.2% (active) | 26.4% | 39.9% (active) |
| O=C(/C=C/c1ccc(OCCCF)cc1)Nc1ccnc(-c2cccnc2)n1 | 17.1% | 11.1% | -25.6% | 15.8% |
| O=C(NC(=S)/C(=C1\CCCCCN1)[N+](=O)[O-])c1ccccc1 | 32.1% | 9.73% | -25.3% | -33% |
| COc1ccc(NC(=O)CN(C)C(=O)C2(c3ccccc3)CCCC2)cc1 | 25.3% | 8.28% | 25.3% | 4.02% |
| O=C(c1ccncc1)N(Cc1cc2ccccc2[nH]c1=O)C1CCCCC1 | 40.7% | 23.2% | 42.2% | 23.1% |
| CCCCCCCCCCCCCCCC[n+]1cccc2ccccc21 | 44.9% (active) | 69.2% (active) | 39.9% | 76% (active) |
| Cn1c(/C(C#N)=C/c2ccc(-c3ccc(S(N)(=O)=O)cc3)o2)nc2ccccc21 | 27.9% | 27.3% | -4.53% | 28.9% (active) |
| Nc1ccc(Cn2ccc3c4c(N)nc(N)nc4ccc32)cc1 | 66.1% (active) | 32% (active) | 67.7% (active) | 36.9% (active) |
| CCCNC(=O)c1nnsc1S(=O)(=O)c1ccc(Cl)cc1 | 55.7% (active) | 6.39% | -64.8% | 5.6% |
| O=C(Nc1c2ccccc2nc2ccccc12)C(Cl)(Cl)Cl | -27% | 10.5% | -35% | 8.17% |
| COc1cccc(-c2ccc3ncnc(NCc4cccnc4)c3c2)c1 | 45.5% (active) | 31.6% (active) | 24.8% | 36.2% (active) |
